Data from article PMC4336329 (PLoS ONE, 2015).
Out of some 310,000 compounds screened, about 14,000 (4.5%) showed an effect of 50% or more. Effects have a minus sign here. The list comes from a sample in which strong results are over-represented; it also holds similar structures and randomly drawn compounds.

biological target: human ether-à-go-go-related gene (hERG) potassium channel (human, UniProt Q12809); assay: primary screen, population patch clamp on CHO cells stably expressing hERG; higher = less effect of the substance
Sequence (Q12809 whole entry, looked up): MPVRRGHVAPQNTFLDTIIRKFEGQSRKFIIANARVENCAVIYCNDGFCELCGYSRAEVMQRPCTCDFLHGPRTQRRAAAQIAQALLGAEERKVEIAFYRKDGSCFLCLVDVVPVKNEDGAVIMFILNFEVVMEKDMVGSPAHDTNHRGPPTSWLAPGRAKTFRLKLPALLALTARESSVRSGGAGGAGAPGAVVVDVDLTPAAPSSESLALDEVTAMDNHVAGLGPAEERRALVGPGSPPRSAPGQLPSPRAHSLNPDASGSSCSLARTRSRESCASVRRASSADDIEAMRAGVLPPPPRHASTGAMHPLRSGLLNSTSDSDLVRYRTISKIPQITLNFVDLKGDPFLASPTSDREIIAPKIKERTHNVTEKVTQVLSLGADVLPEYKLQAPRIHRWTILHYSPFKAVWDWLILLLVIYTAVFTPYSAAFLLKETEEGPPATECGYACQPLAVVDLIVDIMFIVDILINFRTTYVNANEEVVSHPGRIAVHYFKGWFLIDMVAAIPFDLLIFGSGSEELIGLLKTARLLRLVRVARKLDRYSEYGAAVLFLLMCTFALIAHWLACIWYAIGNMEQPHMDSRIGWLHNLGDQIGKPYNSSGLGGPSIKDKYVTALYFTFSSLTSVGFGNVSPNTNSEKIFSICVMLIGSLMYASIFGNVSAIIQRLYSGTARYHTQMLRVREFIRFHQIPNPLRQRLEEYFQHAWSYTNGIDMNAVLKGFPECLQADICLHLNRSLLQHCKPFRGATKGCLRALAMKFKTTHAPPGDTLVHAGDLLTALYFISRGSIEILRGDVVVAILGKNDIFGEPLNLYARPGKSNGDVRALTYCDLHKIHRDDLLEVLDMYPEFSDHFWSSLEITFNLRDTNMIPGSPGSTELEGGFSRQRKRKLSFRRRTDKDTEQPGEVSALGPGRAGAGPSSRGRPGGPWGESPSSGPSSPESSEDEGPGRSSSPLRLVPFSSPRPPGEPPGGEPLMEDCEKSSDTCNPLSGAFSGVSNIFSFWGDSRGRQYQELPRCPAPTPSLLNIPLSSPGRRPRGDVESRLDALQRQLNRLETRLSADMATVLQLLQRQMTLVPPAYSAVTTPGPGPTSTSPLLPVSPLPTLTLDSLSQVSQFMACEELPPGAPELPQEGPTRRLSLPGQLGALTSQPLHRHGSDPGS
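Further: peak tail current of the secondary pulse compared with the same well before compound.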

Row | SMILES | hERG current change (%, negative = inhibition) at 10uM [%]
1 | C/C(=N/NC(=O)CNC(=O)Cc1ccccc1)c1ccc(Cl)cc1 | 5.97
2 | Cc1oc(-c2cccc(Cl)c2)nc1CN1CCC(C(=O)NCc2ccco2)CC1 | -78
3 | Cc1ccc2c(c1)nnn2C1CCN(CC(=O)N2CCN(c3ccc(F)cc3)CC2)CC1 | -70.3
4 | O=C(Cn1cnc2ccccc2c1=O)NC1CCCc2ccccc21 (stereo not drawn) | 6.08
5 | CN1CCSc2ccc(C(=O)NCc3cccc(Br)c3)cc21 | 0.343
6 | Cc1cc(C)cc(N(C(=O)c2snc(C(N)=O)c2N)C(C(=O)NCC2CCCO2)c2cccs2)c1 (stereo not drawn) | -18.7
7 | CCC(=O)/C=C1/Sc2ccc(OC)cc2N1CC | -4.45
8 | COc1cccc(C(=O)C2CCCN(Cc3ccc4nsnc4c3)C2)c1 (stereo not drawn) | -26
9 | CCOc1ccc(C(=O)Nc2ccccc2C(=O)O)cc1 | 8.2
10 | CC(C)C(=O)Nc1ccc2c(c1)C(=O)NC2=O | 14.3
11 | C#CCNC(=O)[C@H](Cc1ccc(C(=O)c2ccccc2)cc1)NC(=O)OC(C)(C)C | 19.5
12 | CC(=O)N[C@H]1C(O)O[C@H](CO)[C@@H](O)[C@@H]1O (stereo partly drawn) | 9.71
13 | CC1CN(CC(O)COc2ccc(C#N)cc2)CCN1CC(O)COc1ccc(C#N)cc1 (stereo not drawn) | -77.2
14 | COc1ccc(Cl)cc1C(=O)NC(=S)Nc1ccccc1N1CCOCC1 | 10.2
15 | c1ccc(-c2[nH]ncc2-c2nc3ccccc3[nH]2)cc1 | -11
16 | Cc1nc(NS(=O)(=O)c2ccc(Cl)s2)c2c3c(sc2n1)CCCC3 | -28.7
17 | CCN(CC(=O)NCc1ccc(Cl)cc1)C(=O)c1ccc(S(=O)(=O)NCc2ccco2)cc1 | -54.9
18 | O=C(Nc1ccc(S(=O)(=O)NCc2ccco2)cc1)c1ccc2ccccc2n1 | -0.235
19 | COC(=O)c1ccc2c(=O)[nH]c(CCl)nc2c1 | 10.7
20 | CCOc1ccc(-c2c(C)n([O-])c3c([n+]2=O)CCCCC3)cc1 | 17.4
21 | Cc1cccc(N2CCN(C(=O)Cn3cnc4c3c(=O)n(C)c(=O)n4C)CC2)c1C | -26
22 | Cc1ccc(CN2C(=O)CNC2=S)cc1 | 9.68
23 | CC(=O)c1cc(F)c(N2CCN(C(=O)c3ccco3)CC2)cc1C | -18.5
24 | Cn1c(N2CCN(C(=O)Nc3ccc(C(F)(F)F)cc3)CC2)nc2ccccc21 | -41.3
25 | COc1cc2c(cc1OC)C(c1ccccc1Cl)N(C)CC2 (stereo not drawn) | 1.73
26 | CCC(=O)Nc1cc(C(F)(F)F)ccc1N1CCOCC1 | 1.09

Row | SMILES | hERG current change (%, negative = inhibition) at 10uM [%]
27 | CC(C)CC(=O)Nc1ccc(-c2nc3ccccc3c(=O)[nH]2)cc1 | 26.7
28 | CCOC(=O)c1nc2cc3n(c(C)c-2c1C)C(C)C(CC)=C3C.Cl (stereo not drawn) | -66.7
29 | O=C(CSc1ccccc1)NCCSCc1ccccc1 | -3.89
30 | CCCCNC(=O)c1sc2ncnc(N3CCc4ccccc4C3)c2c1C | -50.5
31 | CCOC(=O)c1cnc2cc(C)ccn2c1=O | -7.41
32 | CN(Cc1nccs1)C(=O)C1CCC(=O)N(CCc2ccc(Cl)cc2)C1 (stereo not drawn) | -81.5
33 | CCCCC/S(CC1CC1(Cl)Cl)=N\S(=O)(=O)c1ccc(C)cc1 (stereo not drawn) | 15.8
34 | COc1ccc(CC(=O)NNC(=O)CCC(=O)Nc2cc(C)ccc2C)cc1 | 10.4
35 | COc1ccc(CN2CCCC(CNC(=O)c3ccc(F)cc3)C2)c(C)c1C (stereo not drawn) | -75.5
36 | Cl.c1ccc(CNc2c3c(nc4ccccc24)CCC3)cc1 | -75.3
37 | O=C(COC(=O)CNC(=O)c1ccccc1F)NC12CC3CC(CC(C3)C1)C2 | 0.652
38 | CCOC(=O)c1cn2nc(Oc3ccccc3)ccc2n1 | -12.8
39 | O=C1c2ccccc2C(=O)N1CCCCN(C(=O)c1cc([N+](=O)[O-])cc([N+](=O)[O-])c1)c1ccc(Cl)cc1 | 5.87
40 | CCn1c(=Nc2ccc(N3CCOCC3)cc2)ccc2ccccc21 | -66.8
41 | CCCCN(Cc1ccco1)S(=O)(=O)c1ccc(-c2ccc(=O)[nH]n2)s1 | -27.7
42 | CN1CCN(c2oc(-c3ccccc3F)nc2S(=O)(=O)c2ccc(Cl)cc2)CC1 | -57.6
43 | COc1cccc(-c2nn(-c3ccccc3)cc2CNC(C)Cn2cncn2)c1 (stereo not drawn) | -42.5
44 | O=C(COC(=O)/C=C/c1cccs1)NC(c1ccccc1)c1ccccc1 | -2.53
45 | CCC1(C)Cc2c(sc3nnn(CC(=O)Nc4ccccc4)c(=O)c23)CO1 (stereo not drawn) | -27.3
46 | Cc1cc(S(=O)(=O)N2CCOCC2)ccc1OCC(=O)Nc1cccc(C(F)(F)F)c1 | 19.8
47 | Cc1cccn2c(=O)c3cc(C(=O)NCc4ccco4)c(=N)n(C4CCCC4)c3nc12 | -78.8
48 | CCOc1ccccc1C(C(=O)NCCOC)N(CCOC)C(=O)Cn1nnc2ccccc21 (stereo not drawn) | 18.5
49 | O=C(CCN1CCN(c2ccc([N+](=O)[O-])cc2)CC1)c1ccc(Cl)cc1 | -72.4
50 | Cc1ccc(S(=O)(=O)/N=C/N(C)C)cc1 | 0.768
51 | O=C(CN1CCC(n2nnc3cc(C(F)(F)F)ccc32)CC1)Nc1ccc2c(c1)OCCO2 | -36.5
